HCV inhibitor – qHTS Assay for Inhibitors of Hepatitis C Virus (HCV) | Huh7.5.1 HCVcc-Cre infection, luciferase reporter, 44 h | Potency, µM (highest dose often 41.8 µM), inactives show top-dose activity change, negative = inhibition, actives largely listed as inhibitors | hit rate 3.4% among 340,000; active means well fitted inhibition curve with a large enough effect; inconclusive means small, poorly fitted or top-dose-only effect, or another doubt; inactive means no such curve, though single readings can be large or run the other way; further: potency means the concentration at half of the fitted maximal effect; on the % scale 0 is the no-effect control and ±100 the full control effect
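Cells seeded at 1,000/well and cultured 4 h, then compounds added followed by HCVcc-Cre virus (~0.5 moi). After 44 h further culture, luciferase substrate was added, plates held 15 min at room temperature, and luminescence read for 15 sec.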
SARS PLpro yeast-1 – qHTS of Yeast-based Assay for SARS-CoV PLP | S. cerevisiae expressing SARS-CoV PLpro, growth rescue | Potency, µM (highest dose often 32.9 µM), for the others: at the highest dose activity, positive = growth rescue, usual class: activators | hit rate 0.19% among 330,000; calls by dose curve; further: potency means the concentration at half of the fitted maximal effect; 0% is about no effect; nearly all actives have a fitted effect of over 55% in size
FMDV inh – High Throughput Screening for Foot and Mouth Disease Virus Antivirals; FMDV antiviral cell-based qHTS; Potency, µM (doses to about 57.9 µM), for the others: at the highest dose activity change, negative = inhibition, usual class: inhibitors; hit rate 1.2% among 410,000; calls by dose curve; tested in HEK293T cells; further: read-out not given here; potency means the concentration at half of the fitted maximal effect; on the % scale 0 is the no-effect control and ±100 the full control effect; nearly all actives have a fitted effect of over 45% in size
LASV entry inh – qHTS for Inhibitors of binding or entry into cells for Lassa Virus; Lassa virus pseudotype entry inhibition, cell reporter; Potency, µM (highest dose often 37.9 µM), for inactives: at the top dose activity change, negative = inhibition, hits mostly inhibitors; hit rate 1.2% among 300,000; calls by dose curve; tested in HEK293 cells; further: potency means the concentration at half of the fitted maximal effect; on the % scale 0 is the no-effect control and ±100 the full control effect; nearly all actives have a fitted effect of over 50% in size
Marburg entry inh – qHTS for inhibitors of binding or entry into cells for Marburg Virus; hit rate 1.8% among 300,000; AID 540276, 2011; Marburg virus pseudotyped entry inhibition, cell reporter; Potency, µM (doses to about 37.8 µM), for inactives: at the top dose activity change, negative = inhibition, usual class: inhibitors; calls by dose curve; tested in HEK293 cells; further: potency means the concentration at half of the fitted maximal effect; on the % scale 0 is the no-effect control and ±100 the full control effect
HCMV inh – qHTS Assay for inhibitors of the human cytomegalovirus (HCMV); hit rate 4.5% among 410,000; activity change, negative = inhibition, % at 57.5 µM; HFF cells, HCMV-luciferase reporter, 72 h; active compounds read low; AID 1259415, 2018; in the data active means activity change below about -60%; inconclusive means no clear call, values can overlap the other calls; inactive means above about -39%; further: on the % scale 0 is the no-effect control and ±100 the full control effect
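Two compound doses tested in HFFs infected with HCMV-luciferase, MOI 1 PFU/cell, 72 h at 37C. Lysate luminescence read with OneGlo; data normalized against buffer-only and 10uM Salinomycin inhibitor controls.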
SARS PLpro yeast-2 – qHTS of Yeast-based Assay for SARS-CoV PLP: Hit Validation; shares compounds with SARS PLpro yeast-1; yeast expressing SARS-CoV PLpro, growth phenotype rescue; calls only; hit rate 19% among 1,000; AID 652038, 2013; call rule not given here
Numbers without * were called inactive; i = inactive; ? = inconclusive; . = not tested or not shown; + = active, no number; [ ] = dose if it differs, or a comment. Compounds with a hit are over-represented: about 8% of the library has one in this group of screens.

SMILES | HCV inhibitor | SARS PLpro yeast-1 | FMDV inh | LASV entry inh | Marburg entry inh | HCMV inh | SARS PLpro yeast-2
Cn1cnc(S(=O)(=O)N[C@H]2CC[C@@]34CCCN3C(=O)CCC[C@H]4[C@H]2Cc2ccccc2)c1 | . | . | . | . | . | 7.0 | .
O=C(NC(=S)Nc1ccccn1)c1ccco1 | -5.0% | 3.16µM* | 38.5% | ? | ? | -10.9 | i
COCCN=C1Sc2nc3ccc(C)cc3cc2CN1Cc1ccco1 | -22.1% | -6.1% | 0.0% | 18.7% | -9.6% | -10.1 | .
Cc1cc(C)cc(OCC(=O)NC(Cc2c[nH]c3ccccc23)C(=O)O)c1 (centres undefined) | . | . | 3.7% | 2.7%[46.1 µM] | 3.6%[46.1 µM] | 4.8 | .
CCc1ccccc1NC(=O)Cn1c(=O)n(Cc2ccc(OC)cc2)c(=O)c2oc3ccccc3c21 | . | . | -1.5% | 7.3%[46.1 µM] | . | -4.5 | .
Cc1cccc(C)c1NC(=S)NN1CCN(C)CC1 | -9.5% | ? | -9.4% | 20.8% | -0.1%[46.1 µM] | 43.6 | +
COc1ccc(C)cc1NC(=O)CN(C)S(=O)(=O)c1cnc[nH]1 | -6.0% | ? | 10.6% | 2.7% | ? | -15.1 | i
COc1ccc(CCNC(=O)Cn2nc([N+](=O)[O-])c(Br)c2C)cc1OC | -1.4% | ? | -5.1% | 0.7% | -2.3% | -11.8 | i
O=C(NC(c1ccc(Cl)cc1)c1cc(Cl)c2cccnc2c1O)c1cccnc1 (centres undefined) | ? | 2.51µM* | ? | ? | ? | -101.4* | i
Cc1cc(C)nc(NS(=O)(=O)c2ccc(NC(=S)NC(=O)CC(C)C)cc2)n1 | 22.2% | ? | 110.2% | -24.2% | ? | 69.1 | i
Cc1nnc2n(-c3ccccc3)c(=O)c3c4c(sc3n12)COC(C)(C)C4 | -10.9% | ? | -9.6% | -3.3% | 18.3% | -13.7 | i
Oc1c(C(c2ccccc2)N2CCN(c3cccc(Cl)c3)CC2)sc2nc(-c3ccco3)nn12 (centres undefined) | . | . | -3.0% | 1.9%[46.1 µM] | . | 64.5 | .
O=[N+]([O-])c1ccc(N2CCN(CCO)CC2)cc1Sc1ccccn1 | -1.4% | 1.4% | -12.6% | 13.9% | 25.4%[46.1 µM] | 16.0 | .
COC(=O)Sc1nc(N2CCOCC2)c2c(c1C#N)CC(C)(C)OC2 | -18.0% | 10µM* | -15.2% | -0.5% | -15.4% | 44.8 | +
O=C(N/N=C/c1ccc(O)c(O)c1O)/C(=C/c1ccc([N+](=O)[O-])cc1)NC(=O)c1ccccc1 | 6.31µM* | 2.51µM* | -28.7% | -12.9% | -23.8% | 22.7 | i
O=C(Cn1c(-c2cccs2)cc2ccccc21)N1CCN(c2ccc(F)cc2)CC1 | . | . | -20.2% | ? | . | 9.1 | .
CCCCOP(=O)(OCCCC)C(O)c1ccc(F)cc1 (centres undefined) | 3.0% | 1.9% | 78.6% | ? | 6.9% | 12.7 | .
Cc1nc(CC(=O)Nc2cc(Cl)ccc2C)cs1 | . | . | -6.9% | 0.4%[46.1 µM] | -1.7%[46.1 µM] | ? | .
O=C(CNc1cccc(S(=O)(=O)N2CCCC2)c1)Nc1cccc(F)c1 | -6.8% | -2.0% | -22.8% | 2.2% | ? | -6.2 | .
CCCCNc1cc(C)nc(N2CCOCC2)n1 | -4.7% | ? | 0.4% | -3.0% | -7.1% | -0.9 | i
COC1=C(Nc2ccc(O)cc2)C(=O)c2ccccc2C1=O | ? | -6.7% | -8.6% | ? | ? | -13.6 | .
CC(=O)OC[C@H]1O[C@H](C/C=N/OC[C@@H](C)[C@H](OCc2ccccc2)C(C)C)C=C[C@@H]1OC(C)=O | . | . | . | . | -9.9%[14.2 µM] | . | .
COc1ccc(Cl)cc1NS(=O)(=O)c1cn(C)nc1C | 11.3% | ? | 12.1% | ? | -13.2%[46.1 µM] | -10.1 | i
CCOC(=O)c1sc(=S)n(C)c1NC(=O)c1ccccc1Cl | 0.9% | 22.4µM* | -15.1% | 16.3% | -5.1% | 16.2 | i
CCOC(=O)C(C)S(=O)(=O)c1ccc(C(F)(F)F)cn1 (centres undefined) | 3.1% | ? | -2.1% | -0.2% | -1.5% | 22.5 | i
SMILES | HCV inhibitor | SARS PLpro yeast-1 | FMDV inh | LASV entry inh | Marburg entry inh | HCMV inh | SARS PLpro yeast-2
CC1=C(C(=O)N2CCc3ccccc32)C2(CCC(C)CC2)OC1=O (centres undefined) | -15.2% | ? | 6.3% | -20.1% | -13.0% | 5.4 | i
Cn1cccc1/C=N/NC(N)=S | 0.8% | 10µM* | -2.3% | -1.7%[46.1 µM] | -4.9%[46.1 µM] | -4.3 | +
Cc1ccc(S(=O)(=O)n2nc(-c3ccccc3)nc2NCc2ccc(Cl)cc2)cc1 | . | . | 24.8% | -19.4%[46.1 µM] | 5.0%[46.1 µM] | 14.9 | .
CC(C)CCNC(=S)Nc1ccccc1F | ? | ? | 26.6% | -16.8% | 0.1% | ? | +
Cc1cc(C)cc(NS(=O)(=O)c2ccc3c(c2)NC(=O)C(C)S3)c1 (centres undefined) | . | . | 45.6% | 22.4%[46.1 µM] | . | ? | .
CCCN1C(=O)SC(CC(=O)Nc2ccccc2C)C1=O (centres undefined) | 19.7% | ? | -1.0% | -2.7% | -6.7% | ? | i
CCOc1ccc(CCNC(=O)c2ccc(-c3nc(COc4ccc(C)cc4)c(C)o3)cc2)cc1 | . | . | -16.3% | . | -1.2%[46.1 µM] | -6.7 | .
CCn1nnc(-c2ccccc2NS(=O)(=O)c2ccc(S(=O)(=O)N(C)C3CCCCC3)cc2)n1 | -3.8% | ? | 17.1% | ? | ? | 6.9 | +
Cc1cc(C(=O)OCC(=O)N2CC(=O)Nc3ccccc32)c(C)n1-c1ccc(F)cc1 | ? | 3.98µM* | -17.7% | ? | ? | -30.5 | ?
COc1cccc(/C=N/NC(=O)C(=O)Nc2ccccc2OC(F)(F)C(F)F)c1O | ? | 3.55µM* | -27.5% | ? | 8.91µM* | -93.5* | i
Cc1cc(C(=O)N2CCN(C(c3ccccc3)c3ccccc3)CC2)no1 | ? | -4.7% | ? | 1.3% | 10.9% | -17.8 | .
O=S(=O)(c1ccc(OCC(O)CN2CCN(c3ccccc3)CC2)cc1)N1CCOCC1 (centres undefined) | -19.4% | ? | . | ? | -23.5% | -32.1 | i
COc1ccc(CNC(=O)N2CCN(S(=O)(=O)c3ccc(C)cc3C)CC2)cc1 | ? | -3.0% | -6.4% | -11.5% | -23.5% | 29.1 | .
O=C(Cc1cn2ccsc2n1)OCc1nc2ccccc2s1 | -2.4% | -0.3% | -1.9% | 5.1% | -1.4%[46.1 µM] | . | .
COC(=O)c1c(NC(=O)CSc2nc3ccccc3c(=O)n2Cc2ccco2)sc(C)c1C | 13.2% | ? | -2.2% | 6.0% | 4.4% | -19.0 | +
CN(C)CCCN(C(=O)c1ccc(S(=O)(=O)N2CCCCCC2)cc1)c1nc2ccc(F)cc2s1 | ? | ? | -17.6% | ? | ? | 3.4 | i
O=C(NCc1nnc2n1CCN(Cc1cc(F)cc(F)c1)CC2)c1cccc(F)c1 | . | . | 2.2% | . | . | . | .

Screening data as filed in PubChem BioAssay.
